# How the values were obtained:
# Experiment in all cases: yeast three-hybrid, YBZ-1, SC-Leu-His + 0.5 mM 3-AT, 4 days
# Details in all cases: tags: N-Gal4 AD-HA kept; label: inside an RPR1-promoter hybrid RNA with tandem MS2 sites; ssRNA
# PUM1 PUF domain R3-SPR = PUM1 PUF domain R3-SPR (Homo sapiens, UniProt Q14671 828-1176, C935S;R936P;Q939R)
# Summary of the method: (§1)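 The interaction score is the log change in variant frequency from input to selection. Scores were computed in log2 with a pseudocount of 1 for absent variants, using Illumina sequencing of PCR-amplified repeat regions. The input came from four days on SC-Leu and the selection from four days on SC-Leu-His + 0.5 mM 3-AT. The cells were strain YBZ-1 (LexA–MS2 coat fusion, HIS3 reporter) co-expressing Pumilio-1 PUF domain libraries and matching RNA elements from a centromeric plasmid.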
# PUM1 PUF domain R6-VFR = molecular target: T1, PUM1 PUF domain R6-VFR (Homo sapiens, UniProt Q14671 828-1176, N1043V;Y1044F;Q1047R)
# T1 sequence: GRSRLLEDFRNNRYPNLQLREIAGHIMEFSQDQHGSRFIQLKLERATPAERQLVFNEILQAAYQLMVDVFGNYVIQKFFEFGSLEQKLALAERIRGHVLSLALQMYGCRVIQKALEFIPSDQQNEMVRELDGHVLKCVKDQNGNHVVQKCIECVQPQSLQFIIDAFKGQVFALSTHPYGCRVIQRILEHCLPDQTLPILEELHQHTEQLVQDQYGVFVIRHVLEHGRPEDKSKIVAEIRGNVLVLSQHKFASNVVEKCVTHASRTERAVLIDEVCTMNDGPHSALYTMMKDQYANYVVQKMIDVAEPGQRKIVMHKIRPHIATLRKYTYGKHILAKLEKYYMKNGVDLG
# Summary of the method: as §1
# PUM1 PUF domain R4-VPT = PUM1 PUF domain R4-VPT (Homo sapiens, UniProt Q14671 828-1176, N971V;H972P;Q975T)
# Summary of the method: as §1
# PUM1 PUF domain R4-PHV = PUM1 PUF domain R4-PHV (Homo sapiens, UniProt Q14671 828-1176, N971P;Q975V)
# Summary of the method: as §1
# PUM1 PUF domain R3-SQE = PUM1 PUF domain R3-SQE (Homo sapiens, UniProt Q14671 828-1176, C935S;R936Q;Q939E)
# Summary of the method: as §1
# PUM1 PUF domain R3-DYI = PUM1 PUF domain R3-DYI (Homo sapiens, UniProt Q14671 828-1176, C935D;R936Y;Q939I)
# Summary of the method: as §1
# PUM1 PUF domain R5-NPI = PUM1 PUF domain R5-NPI (Homo sapiens, UniProt Q14671 828-1176, C1007N;R1008P;Q1011I)
# Summary of the method: as §1
# PUM1 PUF domain R1-KSR = PUM1 PUF domain R1-KSR (Homo sapiens, UniProt Q14671 828-1176, S863K;R864S;Q867R)
# Summary of the method: as §1
# PUM1 PUF domain R7-SRK = PUM1 PUF domain R7-SRK (Homo sapiens, UniProt Q14671 828-1176, N1080R;E1083K)
# Summary of the method: as §1
# PUM1 PUF domain R5-SAS = PUM1 PUF domain R5-SAS (Homo sapiens, UniProt Q14671 828-1176, C1007S;R1008A;Q1011S)
# Summary of the method: as §1
sequence,measurement,setting,value
GGCUAGAACUAGUGGAUCCCCCGGCGCCCGGCGGCUCGAGCCCGGGUAAGUGUAACUAGUCUGCAUGCCGCCGGGCGCCAUGCCUGCAGGUCGACUCUAGAAAACAUG,binding signal,PUM1 PUF domain R3-SPR,1.77 log2 enrichment (interaction score)
GGCUAGAACUAGUGGAUCCCCCGGCGCCCGGCGGCUCGAGCCCGGGUAAGUGCAAAUAGUCUGCAUGCCGCCGGGCGCCAUGCCUGCAGGUCGACUCUAGAAAACAUG,binding signal,PUM1 PUF domain R6-VFR,1.27 log2 enrichment (interaction score)
GGCUAGAACUAGUGGAUCCCCCGGCGCCCGGCGGCUCGAGCCCGGGUAAGUGUAUAUAGUCUGCAUGCCGCCGGGCGCCAUGCCUGCAGGUCGACUCUAGAAAACAUG,binding signal,PUM1 PUF domain R4-VPT,2.12 log2 enrichment (interaction score)
same,binding signal,PUM1 PUF domain R4-PHV,7.14 log2 enrichment (interaction score)
GGCUAGAACUAGUGGAUCCCCCGGCGCCCGGCGGCUCGAGCCCGGGUAAGUGUACAUAGUCUGCAUGCCGCCGGGCGCCAUGCCUGCAGGUCGACUCUAGAAAACAUG,binding signal,PUM1 PUF domain R4-VPT,0.61 log2 enrichment (interaction score)
same,binding signal,PUM1 PUF domain R4-PHV,4.96 log2 enrichment (interaction score)
GGCUAGAACUAGUGGAUCCCCCGGCGCCCGGCGGCUCGAGCCCGGGUAAGUGUAAGUAGUCUGCAUGCCGCCGGGCGCCAUGCCUGCAGGUCGACUCUAGAAAACAUG,binding signal,PUM1 PUF domain R3-SQE,3.11 log2 enrichment (interaction score)
same,binding signal,PUM1 PUF domain R3-SPR,1.77 log2 enrichment (interaction score)
GGCUAGAACUAGUGGAUCCCCCGGCGCCCGGCGGCUCGAGCCCGGGUAAGUGUAAUUAGUCUGCAUGCCGCCGGGCGCCAUGCCUGCAGGUCGACUCUAGAAAACAUG,binding signal,PUM1 PUF domain R3-SPR,3.06 log2 enrichment (interaction score)
GGCUAGAACUAGUGGAUCCCCCGGCGCCCGGCGGCUCGAGCCCGGGUAAGUGUAAAUAGUCUGCAUGCCGCCGGGCGCCAUGCCUGCAGGUCGACUCUAGAAAACAUG,binding signal,PUM1 PUF domain R6-VFR,4.2 log2 enrichment (interaction score)
same,binding signal,PUM1 PUF domain R4-PHV,4.46 log2 enrichment (interaction score)
same,binding signal,PUM1 PUF domain R3-DYI,5.38 log2 enrichment (interaction score)
same,binding signal,PUM1 PUF domain R3-SPR,0.25 log2 enrichment (interaction score)
GGCUAGAACUAGUGGAUCCCCCGGCGCCCGGCGGCUCGAGCCCGGGUAAGUGUUAAUAGUCUGCAUGCCGCCGGGCGCCAUGCCUGCAGGUCGACUCUAGAAAACAUG,binding signal,PUM1 PUF domain R5-NPI,2.85 log2 enrichment (interaction score)
GGCUAGAACUAGUGGAUCCCCCGGCGCCCGGCGGCUCGAGCCCGGGUAAGUGUAAAUUGUCUGCAUGCCGCCGGGCGCCAUGCCUGCAGGUCGACUCUAGAAAACAUG,binding signal,PUM1 PUF domain R1-KSR,5.58 log2 enrichment (interaction score)
GGCUAGAACUAGUGGAUCCCCCGGCGCCCGGCGGCUCGAGCCCGGGUAAGUGUAAAUCGUCUGCAUGCCGCCGGGCGCCAUGCCUGCAGGUCGACUCUAGAAAACAUG,binding signal,PUM1 PUF domain R1-KSR,5.1 log2 enrichment (interaction score)
GGCUAGAACUAGUGGAUCCCCCGGCGCCCGGCGGCUCGAGCCCGGGUAAGUCUAAAUAGUCUGCAUGCCGCCGGGCGCCAUGCCUGCAGGUCGACUCUAGAAAACAUG,binding signal,PUM1 PUF domain R7-SRK,4.33 log2 enrichment (interaction score)
GGCUAGAACUAGUGGAUCCCCCGGCGCCCGGCGGCUCGAGCCCGGGUAAGUGUGAAUAGUCUGCAUGCCGCCGGGCGCCAUGCCUGCAGGUCGACUCUAGAAAACAUG,binding signal,PUM1 PUF domain R5-SAS,5.82 log2 enrichment (interaction score)
